Calls of active or inactive are those of the source. The calls were made as follows: active = hit-call score of the fitted dose curve at least 0.9, where 1 is the maximum; inactive = score below 0.9.

Read-out in this test: ABC Transporter (ABCC3), ABCC3 (gene 8714)
The experiment in a line: LTEA_HepaRG_ABCC3: Life Technologies and Expression Analysis (LTEA) Assay for ABC Transporter (ABCC3) using HepaRG (AID 2283462). To be noted: mRNA level, 48 h; actives raise or lower the signal. The method, then: LTEA_HepaRG is a cell based, multiplexed-readout assay that uses HepaRG, a human liver cell line, with measurements taken at 48 hours after chemical dosing on a 96-well plate.LTEA_HepaRG_ABCC3 is one of 102 assay component(s) measured in the LTEA HepaRG cell culture assay. It is a marker of NR mediated transport.Data from the assay component LTEA_HepaRG_ABCC3 was analyzed into 1 endpoint. This assay endpoint, LTEA_HepaRG_ABCC3, was analyzed with bidirectional fitting relative to DMSO as the negative control and baseline of activity. Using a type of inducible reporter, measures of mRNA induction for gain or loss-of-signal activity can be used to understand regulation of transcription factor activity. To generalize the intended target to other relatable targets, this assay endpoint is annotated to the transporter intended target family, where the subfamily is ABC transporter.
A total of 1060 chemcials from the ToxCast library were tested in eight-point concentration-response experiments. Cell culture and cytotoxicity assays were conducted at Thermo Fisher Scientific's Custom Services facility (Madison, WI). A single lot of human HepaRG cells (Thermo Fisher Scientific, Frederick, MD) was used for the cell culture experiments. 96-well format collagen type I coated plates of human HepaRG cells were prepared using established methods. Briefly, cryopreserved HepaRG cells were thawed, plated at a density of approximately 100,000 cells/well in HepaRG Thaw, Plate, and General Purpose media (HPRG770, Thermo Fisher Scientific), and incubated for 48 hours. 0.5% DMSO was selected as vehicle control to balance the requisite need of DMSO in HepaRG cultures to maintain differentiation (for example, baseline metabolism, proportions of hepatocytes vs. cholangiocytes), while enabling further hepatic receptor pathway activation (for example, PXR and CAR) in response to chemical exposure. 48 hours after plating, the culture medium was replaced with HepaRG Serum-Free Incudtion Media. Cells were exposed to each test chemical in duplicate and maintained in CO2 incubators for another 48 hours. Chemical plates were thawed to room temperature and 200x concentrations of treatment groups were prepared. 8-point conentration-reponse curves were made with the highest exposure at 100 uM, followed by half-log dilutions, all in 0.5% DMSO. Each test plate contained variouse controls, induction positive controls (1mM phenobarbital), cytotoxicity positive controls ([…] aflatoxin B1), vehicle controls (0.5% DMSO), and total lysis controls (0.5% DMSO). Cell morphology images were taken using an Essen IncuCyte FLR automated microscope, with six 96-well plates imaged in about 24 minutes. Images were captured and exported and JPEG files. Spent culture media was transfered to black-well plates for the LDH assay, and remaining media was sorted at -80 C for later use. Cells were treated with RLT buffer and frozen until shipped for gene expression analysis. Total RNA was isolated from the cell suspension in 75 uL of Buffer RLT (Qiagen, Germantown, MD 20874) by Quintiles/Expression Analysis (Durham, NC) using a custom isolation procedure. Total RNA from each plate well was transferred to a preamplification plate. Fluidigm's 96.96 Dynamic ArrayTM (Fluidigm, Amsterdam, the Netherlands) technology was used for gene expression analyses by quantitative reverse transcription polymerase chain reaction (qRT-PCR, performed by Quintiles/Expression Analysis, Durham, NC)89. Standard TaqManTM Assays (Applied Biosystems/ThermoFisher Scientific, Foster City, CA) were used to assess the expression of 93 genes selected based on their selectivity and sensitivity to important hepatic receptors known to be modulated by environmental chemicals; importance in human hepatocyte functionality; and hepatotoxicity. […]
`CCCOC(=O)c1ccc(O)cc1`: the outcome was inactive. `Cc1cc(CCN2CCN(c3nsc4ccccc34)CC2)cc2c1NC(=O)CC2(C)C`: the call was inactive. Same read-out and setting: the same measure for `OCCC(F)(F)C(F)(F)C(F)(F)C(F)(F)C(F)(F)C(F)(F)F`: “inactive”; for `CCCOc1sc(C(=O)N2CCC(c3cc(CN)ccc3F)CC2)c(C)c1Br`: “inactive”.

In the case of `CC(=O)CC(C)(C)O`, the call was inactive. Turning to `OC1CCCCC1`, the call was inactive. `CC(C)CCCCCCOC(=O)CCCCC(=O)OCCCCCCC(C)C`: the compound was classed as inactive.

With `CC(=O)NC1(c2cccc(F)c2)CCN(CC[C@@]2(c3ccc(Cl)c(Cl)c3)CN(c3ccccc3)C(=O)CO2)CC1`, the compound was called inactive.

For `CCCCCCCCCCCCc1ccccc1S(=O)(=O)O`, the outcome was inactive. On the same count and under the same terms, then `C#C[C@]1(O)CC[C@H]2[C@@H]3CCC4=CC(=O)CC[C@@H]4[C@H]3CC[C@@]21C`, with “inactive”; and `O=C(O)c1ccccc1C(c1ccc(O)cc1)c1ccc(O)cc1`, with “inactive”; and `CN(C)C=O`, with “inactive”. Still for that read-out and setting: then `CCCCC(CC)COC(=O)CCCCC(=O)OCC(CC)CCCC` (stereo not given), with “inactive”. Regarding `CC1=C(/C=C/C(C)=C/C=C/C(C)=C/C(=O)O)C(C)(C)CCC1`, the compound was called inactive.

For the compound `CC[C@H](c1ccc(O)cc1)[C@@H](CC)c1ccc(O)cc1`, the result was inactive. Still for that read-out and setting: then `CCCCOCCO`, with “inactive”; and `CCc1nn(C2CCCCC2)c2cc(C3(C#N)CCC(C(=O)O)CC3)ccc12` (stereo not given), with “inactive”; and `CCc1ccc(CCOc2ccc(CC3SC(=O)NC3=O)cc2)nc1` (stereo not given), with “inactive”.

As for `CC(O)CO` (stereo not given), the compound was called inactive. What is called AC50 is the concentration at which the activity in the assay is half-maximal. For the compound `NC(=O)N(O)[C@@H]1C=C[C@H](Oc2cccc(Oc3ccc(F)cc3)c2)C1`, the AC50 is 21.1 µM (active). Regarding `O=C(OCCOCCOC(=O)c1ccccc1)c1ccccc1`, the call was inactive. For `Oc1cccc(O)c1`, the outcome was inactive. Regarding `Nc1cccc2c(N)cccc12`, the compound was called inactive. Still for that read-out and setting: the same measure for `CCC(C)(C)C1CCC(O)CC1` (stereo not given): “inactive”; for `CN1CCC[C@H]1c1cccnc1`: “inactive”.

For the compound `ClC1=C(Cl)C(Cl)(Cl)C(Cl)=C1Cl`, the compound was called inactive. The same measure, in the same setting: then `CCCCCCC(=O)O`, with “inactive”; and `CCOC(=O)CC(O)(CC(=O)OCC)C(=O)OCC`, with “inactive”.

Regarding `Cc1cc(C)c(O)c(C)c1`, the call was inactive.

`COc1ccc([N+](=O)[O-])cc1N`: the compound was classed as inactive. Turning to `CC(C)(C)c1ccc(O)c(C(C)(C)C)c1`, the compound was called inactive. For `C=C(C)C(=O)OCCC(F)(F)C(F)(F)C(F)(F)C(F)(F)C(F)(F)C(F)(F)F`, the result was inactive.

As for `CCCCCCCCCCCCN1CCCC1=O`, the compound was classed as inactive. Regarding `CN1CCN(c2ccccc2/C=C2\SCCN(c3ccc(Cl)c(Cl)c3)C2=O)CC1`, the half-maximal activity concentration (AC50) is 11.5 µM (active). For `COCC(C)OCC(C)O` (stereo not given), the outcome was inactive. With `O=C(O)Cc1cc(I)c(Oc2cc(I)c(O)c(I)c2)c(I)c1`, the concentration at half-maximal activity (AC50) was 52.4 µM (active).

For `O=c1c(-c2ccc(O)cc2)coc2cc(O)ccc12`, the call was inactive. Still for that read-out and setting: the same measure for `c1ccc2cc3c(ccc4ccccc43)cc2c1`: “inactive”.

With `CCCCCCCC(=O)O`, the result was inactive.

For `COCC(C)O` (stereo not given), the result was inactive.

The record behind these values is PubChem BioAssay (EPA / NIEHS).
